Data published in PubChem BioAssay AID1159580 (chemical genetic matrix, 2015).
Screen size: about 5,500 compounds; about 2,000 (36%) were called active. Roughly 18% stayed inconclusive and do not appear here. The list shows a part of the results. Unmarked numbers belong to inactive results. Rule as the data show it: active = normalized growth mostly below about 0.91 (no sharp cut-off); inconclusive = no clear call, values can overlap the other calls; inactive = mostly above about 0.92.

Test: chemical genetic growth profiling, strain panel (AID 1159580);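 also: tested at 20 µM; growth read once vehicle control cultures reached saturation at 30 °C; 1 = growth at the plate median or of vehicle wells; lower values mean less growth of the strain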
Conditions: S. cerevisiae deletion strains, growth OD
[1] = locus YAR019C, strain CDC15, active compounds read low
[2] = locus YBL105C, strain PKC1, active compounds read low
[3] = locus YBR135W, strain CKS1, active compounds read low
[4] = locus YBR136W, strain MEC1, active compounds read low
[5] = locus YBR160W, strain CDC28, active compounds read low
[6] = locus YDL017W, strain CDC7, active compounds read low
[7] = locus YDL028C, strain MPS1, active compounds read low
[8] = locus YDL101C, strain DUN1, active compounds read low
[9] = locus YDL108W, strain KIN28, active compounds read low
[10] = locus YDL132W, strain cdc53, active compounds read low
[11] = locus YDL214C, strain PRR2, active compounds read low
[12] = locus YDR052C, strain DBF4, active compounds read low
[13] = locus YDR054C, strain cdc34, active compounds read low
[14] = locus YDR226W, strain ADK1, active compounds read low
[15] = locus YDR477W, strain SNF1, active compounds read low
[16] = locus YER123W, strain YCK3, active compounds read low
[17] = locus YER133W, strain GLC7, active compounds read low
[18] = locus YFL009W, strain cdc4, active compounds read low
[19] = locus YFL029C, strain CAK1, active compounds read low
[20] = locus YFR003C, strain YPI1, active compounds read low
[21] = locus YFR019W, strain FAB1, active compounds read low
[22] = locus YFR028C, strain CDC14, active compounds read low
[23] = locus YGR040W, strain KSS1, active compounds read low
[24] = locus YGR052W, strain FMP48, active compounds read low
[25] = locus YGR092W, strain DBF2, active compounds read low
[26] = locus YHR030C, strain SLT2, active compounds read low
[27] = locus YHR079C, strain IRE1, active compounds read low
[28] = locus YHR082C, strain KSP1, active compounds read low
[29] = locus YHR205W, strain SCH9, active compounds read low
[30] = locus YIL147C, strain SLN1, active compounds read low
[31] = locus YJL095W, strain BCK1, active compounds read low
[32] = locus YJL128C, strain PBS2, active compounds read low
[33] = locus YJL157C, strain FAR1, active compounds read low
[34] = locus YJR016C, strain ILV3, active compounds read low
[35] = locus YJR066W, strain TOR1 (second series), active compounds read low
[36] = locus YJR066W, strain TOR1, active compounds read low
[37] = locus YKL048C, strain ELM1, active compounds read low
[38] = locus YKL067W, strain YNK1, active compounds read low
[39] = locus YKL101W, strain HSL1, active compounds read low
[40] = locus YKL193C, strain SDS22, active compounds read low
[41] = locus YKL203C, strain TOR2, active compounds read low
[42] = locus YLR113W, strain HOG1, active compounds read low
[43] = locus YLR133W, strain CKI1, active compounds read low
[44] = locus YLR403W, strain SFP1, active compounds read low
[45] = locus YML070W, strain DAK1, active compounds read low
[46] = locus YMR001C, strain CDC5, active compounds read low
[47] = locus YMR205C, strain PFK2 (second series), active compounds read low
[48] = locus YMR277W, strain FCP1, active compounds read low
[49] = locus YNL006W, strain LST8, active compounds read low
[50] = locus YNL020C, strain ARK1, active compounds read low
[51] = locus YNL161W, strain CBK1, active compounds read low
[52] = locus YNL183C, strain NPR1, active compounds read low
[53] = locus YNL207W, strain RIO2, active compounds read low
[54] = locus YNL222W, strain SSU72, active compounds read low
[55] = locus YNL307C, strain MCK1 (second series), active compounds read low
[56] = locus YOL078W, strain AVO1, active compounds read low
[57] = locus YOL136C, strain PFK27, active compounds read low
[58] = locus YOR061W, strain CKA2, active compounds read low
[59] = locus YOR119C, strain RIO1, active compounds read low
[60] = locus YOR231W, strain MKK1, active compounds read low
[61] = locus YOR329C, strain SCD5, active compounds read low
[62] = locus YPL031C, strain PHO85, active compounds read low
[63] = locus YPL153C, strain RAD53, active compounds read low
[64] = locus YPL204W, strain HRR25, active compounds read low
[65] = locus YPL209C, strain IPL1, active compounds read low
[66] = locus YPL256C, strain CLN2, active compounds read low
[67] = locus YPR025C, strain CCL1, active compounds read low
[68] = locus YPR106W, strain ISR1, active compounds read low
[69] = locus YPR111W, strain DBF20, active compounds read low
[70] = strain NNK1, active compounds read low
[71] = strain TSCII, active compounds read low

Oc1c(Cl)cc(Cl)cc1/C=N\NC(=S)Nc1cc(C(F)(F)F)cc(C(F)(F)F)c1
normalized growth [1]: 0.815 (active) | normalized growth [2]: 0.899 (active) | normalized growth [3]: 0.884 (active) | normalized growth [4]: 0.888 (active) | normalized growth [5]: 0.893 (active) | normalized growth [6]: 0.889 (active) | normalized growth [7]: 0.878 (active) | normalized growth [8]: 0.922 | normalized growth [9]: 0.88 (active) | normalized growth [10]: 0.811 (active) | normalized growth [11]: 0.179 (active) | normalized growth [12]: 0.894 (active) | normalized growth [13]: 0.491 (active) | normalized growth [14]: 0.886 (active) | normalized growth [15]: 0.285 (active) | normalized growth [16]: 0.158 (active) | normalized growth [17]: 0.338 (active) | normalized growth [18]: 0.611 (active) | normalized growth [19]: 0.784 (active) | normalized growth [20]: 0.853 (active) | normalized growth [21]: 0.111 (active) | normalized growth [22]: 0.857 (active) | normalized growth [23]: 0.35 (active) | normalized growth [24]: 0.132 (active) | normalized growth [25]: 0.0943 (active) | normalized growth [26]: 0.126 (active) | normalized growth [27]: 0.103 (active) | normalized growth [28]: 0.151 (active) | normalized growth [29]: 0.121 (active) | normalized growth [30]: 0.887 (active) | normalized growth [31]: 0.136 (active) | normalized growth [32]: 0.905 | normalized growth [33]: 0.128 (active) | normalized growth [34]: 0.722 (active) | normalized growth [35]: 0.118 (active) | normalized growth [36]: 0.119 (active) | normalized growth [37]: 0.166 (active) | normalized growth [38]: 0.137 (active) | normalized growth [39]: 0.12 (active) | normalized growth [40]: 0.858 (active) | normalized growth [41]: 0.132 (active) | normalized growth [42]: 0.171 (active) | normalized growth [43]: 0.12 (active) | normalized growth [44]: 0.159 (active) | normalized growth [45]: 0.116 (active) | normalized growth [46]: 0.805 (active) | normalized growth [47]: 0.157 (active) | normalized growth [48]: 0.811 (active) | normalized growth [49]: 0.673 (active) | normalized growth [50]: 0.117 (active) | normalized growth [51]: 0.789 (active) | normalized growth [52]: 0.245 (active) | normalized growth [53]: 0.858 (active) | normalized growth [54]: 0.885 (active) | normalized growth [55]: 0.114 (active) | normalized growth [56]: 0.856 (active) | normalized growth [57]: 0.139 (active) | normalized growth [58]: 0.114 (active) | normalized growth [59]: 0.217 (active) | normalized growth [60]: 0.128 (active) | normalized growth [61]: 0.56 (active) | normalized growth [62]: 0.163 (active) | normalized growth [63]: 0.171 (active) | normalized growth [64]: 0.121 (active) | normalized growth [65]: 0.891 (active) | normalized growth [66]: 0.158 (active) | normalized growth [67]: 0.893 (active) | normalized growth [68]: 0.922 | normalized growth [69]: 0.905 | normalized growth [70]: 0.272 (active) | normalized growth [71]: 0.621 (active)

CCNC(=S)N/N=C\c1cc(Cl)cc(Cl)c1O
normalized growth [1]: 0.926 | normalized growth [2]: 0.938 | normalized growth [3]: 0.92 | normalized growth [4]: 0.931 | normalized growth [5]: 0.922 | normalized growth [6]: 0.925 | normalized growth [7]: 0.927 | normalized growth [8]: 0.923 | normalized growth [9]: 0.928 | normalized growth [10]: 0.948 | normalized growth [11]: 0.83 | normalized growth [12]: 0.929 | normalized growth [13]: 0.938 | normalized growth [14]: 0.941 | normalized growth [15]: 0.733 | normalized growth [16]: 0.577 (active) | normalized growth [17]: 0.752 | normalized growth [18]: 0.911 | normalized growth [19]: 0.919 | normalized growth [20]: 0.937 | normalized growth [21]: 0.873 | normalized growth [22]: 0.947 | normalized growth [23]: 0.775 | normalized growth [24]: 0.709 | normalized growth [25]: 0.313 (active) | normalized growth [26]: 0.446 (active) | normalized growth [27]: 0.341 (active) | normalized growth [28]: 0.699 | normalized growth [29]: 0.778 | normalized growth [30]: 0.923 | normalized growth [31]: 0.568 | normalized growth [32]: 0.925 | normalized growth [33]: 0.774 | normalized growth [34]: 0.93 | normalized growth [35]: 0.654 | normalized growth [36]: 0.509 | normalized growth [37]: 0.825 | normalized growth [38]: 0.875 | normalized growth [39]: 0.76 | normalized growth [40]: 0.908 | normalized growth [41]: 0.686 (active) | normalized growth [42]: 0.706 (active) | normalized growth [43]: 0.804 | normalized growth [44]: 0.746 | normalized growth [45]: 0.809 | normalized growth [46]: 0.923 | normalized growth [47]: 0.805 | normalized growth [48]: 0.916 | normalized growth [49]: 0.919 | normalized growth [50]: 0.749 | normalized growth [51]: 0.926 | normalized growth [52]: 0.589 | normalized growth [53]: 0.91 | normalized growth [54]: 0.93 | normalized growth [55]: 0.647 | normalized growth [56]: 0.916 | normalized growth [57]: 0.778 | normalized growth [58]: 0.801 | normalized growth [59]: 0.78 | normalized growth [60]: 0.471 (active) | normalized growth [61]: 0.926 | normalized growth [62]: 0.635 (active) | normalized growth [63]: 0.621 (active) | normalized growth [64]: 0.642 (active) | normalized growth [65]: 0.919 | normalized growth [66]: 0.495 (active) | normalized growth [67]: 0.923 | normalized growth [68]: 0.947 | normalized growth [69]: 0.938 | normalized growth [70]: 0.94 | normalized growth [71]: 0.912
